PLCg1 inh – PLC-gamma1 enzyme inhibitors, primary screen, biochemical, fluorescence, purified enzyme. 1-phosphatidylinositol 4,5-bisphosphate phosphodiesterase gamma-1 (Homo sapiens), P19174. fluorogenic substrate. inhibition, % at 12.2 µM. 370,000 tested, 0.84% active; in the data active means inhibition above about 9.5%
PLC-beta3 inh – human PLC-beta3 inhibitors, primary screen, biochemical, fluorescence; 370,000 tested, 0.18% active; inhibition, % at 12.2 µM; 1-phosphatidylinositol 4,5-bisphosphate phosphodiesterase beta-3 (Homo sapiens), Q01970; Purified PLC-beta3, fluorogenic substrate; in the data active means inhibition above about 11%
ADAM17 inh – ADAM17 inhibitors, primary screen, biochemical, QFRET. recombinant ADAM17, EDANS/DABCYL FRET peptide cleavage. 370,000 tested, 0.83% active. inhibition, % at 6.95 µM. Disintegrin and metalloproteinase domain-containing protein 17 (Homo sapiens), P78536. AID 720648, 2013;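 active means inhibition above the mean of compounds lying between control limits plus 3 SD, set per campaign, cut at about 8.5% in these data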
ADAM10 inh – human ADAM10 inhibitors, primary screen, biochemical, QFRET, HTS; Disintegrin and metalloproteinase domain-containing protein 10 (Homo sapiens), O14672; recombinant ADAM10, EDANS/DABCYL FRET peptide cleavage, 3 h; inhibition, % at 7 µM; 370,000 tested, 0.62% active;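 active means inhibition above a per-campaign cutoff equal to the mean of compounds falling between control-based bounds plus 3 SD, cut at about 20% in these data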
Target sequence (O14672 214-748 limits assumed): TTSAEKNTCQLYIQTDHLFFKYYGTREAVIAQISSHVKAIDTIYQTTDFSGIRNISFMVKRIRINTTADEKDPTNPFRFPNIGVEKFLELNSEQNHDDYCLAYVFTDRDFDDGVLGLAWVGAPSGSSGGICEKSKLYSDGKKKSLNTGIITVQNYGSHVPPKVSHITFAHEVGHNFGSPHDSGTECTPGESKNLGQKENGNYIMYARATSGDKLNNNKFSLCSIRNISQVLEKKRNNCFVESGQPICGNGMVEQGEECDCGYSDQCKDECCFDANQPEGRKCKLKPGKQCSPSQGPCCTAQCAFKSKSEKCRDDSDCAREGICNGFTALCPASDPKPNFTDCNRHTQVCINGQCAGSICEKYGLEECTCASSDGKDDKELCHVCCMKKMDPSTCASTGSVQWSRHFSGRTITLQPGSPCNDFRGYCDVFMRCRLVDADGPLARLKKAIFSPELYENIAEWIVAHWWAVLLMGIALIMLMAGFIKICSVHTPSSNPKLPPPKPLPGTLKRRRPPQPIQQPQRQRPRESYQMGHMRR
KLK7 zymogen act – proKLK7 zymogen activators, primary screen, biochemical, fluorescence intensity; 370,000 tested, 0.9% active; activation, % at 7 µM; purified proKLK7, EDANS-DABCYL substrate fluorescence; 100% is mature enzyme control, 0% vehicle;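 active means activation above the mean of all tested compounds plus 3 SD, computed per campaign excluding outliers beyond control limits, cut at about 13% in these data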
KLK7 act conf – proKLK7 zymogen activators, confirmation, biochemical, fluorescence intensity, triplicate; 3,200 tested, 68% active; activation, % at 7 µM; AID 686949, 2013; shares compounds with KLK7 zymogen act; purified proKLK7, EDANS-DABCYL substrate fluorescence; scaled: vehicle 0, mature enzyme 100;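 active means activation, as change over the incubation, above the mean of all tested compounds plus 3 SD, cut at about 13% in these data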
EDANS interfere – EDANS-DABCYL substrate optical interference, artefact control for kallikrein-7 zymogen activator project, biochemical, fluorescence intensity, high throughput; shares compounds with KLK7 zymogen act; no enzyme, 4 h; solvent 0%, active enzyme control 100%; activation, % at 7 µM; 3,200 tested, 80% active;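 active means activation above the all-compound mean plus 3 SD, ignoring values outside control-based bounds, cut at about 4.8% in these data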;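 further: value is the 4 h activation minus the activation read at time zero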
K7 EDANS ctr – EDANS fluorescence interference in dose response, no enzyme; shares compounds with KLK7 zymogen act; EDANS-DABCYL peptide fluorescence interference; EC50, µM; 250 tested, 20% active;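 active means compounds that raise the fluorescence signal in this interference counterscreen, with EC50 at or below 10 µM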;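 further: intact quenched peptide substrate alone read at 355 nm excitation and 520 nm emission; signal is fluorescence gain from T0 to T4 after four hours at room temperature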
Large screens that a line does not name were inactive (follow-up assays come after a bar, where shown). Only some compounds are listed: those with a hit (about 2.9% of all), similar ones and a draw of the others.

CN1CCCCC(NC(=O)CCCl)C1=O (stereo not given)	none
CC(=O)c1cccc(NC(=O)CC2S/C(=N/N=C/c3ccccc3)NC2=O)c1 (stereo not given)	none
N#CC1C(=O)NC(c2ccccc2)=CC1c1ccccc1 (stereo not given)	KLK7 zymogen act 124 | KLK7 act conf 110 | EDANS interfere 103
CC(=O)c1cccc(NC(=O)CCC(=O)c2ccc(F)cc2)c1	none
Cn1c(SCc2cccc(C#N)c2)nc2ccccc2c1=O	none
CCOC(=O)c1csc(NC(=O)C2CCCN(S(=O)(=O)c3cc(OC)ccc3OC)C2)n1 (stereo not given)	none
Cc1cc(=O)oc2c(CN3CCCCC3)c(O)c(Cl)cc12	KLK7 zymogen act 61 | KLK7 act conf 61 | EDANS interfere 60
O=C1c2ccccc2NC(c2ccccc2)N1Cc1ccco1 (stereo not given)	KLK7 zymogen act 16.5 | KLK7 act conf 17.1 | EDANS interfere 7.5 | K7 EDANS ctr inactive
COCc1c(C(=O)OCC(=O)NCCN2C(=O)CSC2=O)oc2ccccc12	none
CCc1cc2c(=O)c(-c3ccc4c(c3)OCCO4)coc2c(CN2CCCCC2C)c1O (stereo not given)	KLK7 zymogen act 16.3 | KLK7 act conf inactive | EDANS interfere inactive
CC(C)N(C(=O)[C@H]1C[C@H](CC(=O)NCCN2CCOCC2)C(=O)N2CCc3c([nH]c4cc(-c5ccco5)ccc34)[C@]12C)C(C)C	KLK7 zymogen act 124 | KLK7 act conf 120 | EDANS interfere 127
CCN(CC)CCNC(=O)c1cc2c(=O)n(CC)c3ccccc3c2s1	KLK7 zymogen act 38 | KLK7 act conf inactive | EDANS interfere inactive
O=S(=O)(O)c1ccc(N2N=C(c3ccccc3)CC2c2ccccc2)cc1 (stereo not given)	KLK7 zymogen act 56 | KLK7 act conf 72 | EDANS interfere 66
CCOC(=O)C1=NN(c2ccccc2)C2C(=O)N(c3ccccc3OC)C(=O)C12 (stereo not given)	KLK7 zymogen act 19 | KLK7 act conf inactive | EDANS interfere inactive
CCOC(=O)C1=CCN(S(=O)(=O)c2ccc(C)cc2)C1c1ccc(C)cc1 (stereo not given)	none
COc1cc2c(cc1OC)/C(=C/C#N)NC(C)(C)C2	KLK7 zymogen act 19.3 | KLK7 act conf inactive | EDANS interfere 13.5
COc1ccc(OC)c(/C=N/NC(=O)CC(=O)NCc2ccccc2)c1	none
Cc1ncsc1CCOC(=O)c1ccc(Cl)cc1	none
C(=NOCCc1ccccc1)c1cccnc1	none
Cc1cccn2c(=O)c3cc(C(=O)NCCN4CCOCC4)c(=N)n(CCCN4CCOCC4)c3nc12	KLK7 zymogen act 25 | KLK7 act conf inactive | EDANS interfere 8.1
C=CCn1c(=N)c(C(=O)NCCCOC)cc2c(=O)n3cc(C)ccc3nc21	KLK7 zymogen act 143.3 | KLK7 act conf 58.4 | EDANS interfere 61.5
Cc1ccc2nc(-c3ccc(SCC(=O)Nc4nnc(C)s4)nc3)[nH]c2c1	KLK7 zymogen act 14 | KLK7 act conf inactive | EDANS interfere 6.0
CSc1ccc(/C=C/C(=O)OCC(=O)NC(C)C)cc1	KLK7 zymogen act 21.7 | KLK7 act conf 16.6 | EDANS interfere 17.9
COc1ccc2cc3cc(C(=O)NCCCN4CCOCC4)oc3nc2c1	KLK7 zymogen act 49 | KLK7 act conf 64 | EDANS interfere 69
CCC(CC)CC1CN2CCc3cc(OC)c(OC)cc3C2CC1(O)CC (stereo not given)	KLK7 zymogen act 29.7 | KLK7 act conf 19.8 | EDANS interfere 16.9 | K7 EDANS ctr inactive
COc1ccccc1CNC(=O)NNC(=O)CCn1nc(C)c([N+](=O)[O-])c1C	none
O=c1c2ccccc2[nH]c2ccc(F)cc12	none
CCNc1nc(-c2sc(NC(=O)C(C)(C)C)nc2C)c(-n2cc(-c3ccccc3)nn2)s1	none
Nc1ccc(-c2nc3ccccc3[nH]2)cc1	none
COc1ccc(-c2csc(C(NC(C)=O)c3cccc(F)c3)n2)cc1 (stereo not given)	none
COc1cc(OC)cc(C(=O)Nc2cc(-c3cn4cccnc4n3)ccc2C)c1	KLK7 zymogen act 13.6 | KLK7 act conf inactive | EDANS interfere inactive
COc1ccc(-c2cn3cccnc3n2)cc1NC(=O)C1CCCC1	none
COc1cc(/C=C/c2cc[n+](C)cc2)ccc1OCC(=O)Nc1ccccc1	KLK7 zymogen act 24 | KLK7 act conf 28 | EDANS interfere 25
NC1=Nc2cccc3cccc1c23	KLK7 zymogen act 52.8 | KLK7 act conf 25.0 | EDANS interfere 27.2
COc1ccc(CN2C(=O)[C@@H]3Cc4c([nH]c5ccccc45)C(C)(C)N3C2=O)cc1	none
CC(C)Sc1cc(N2CCOCC2)nc(-c2ccc(Cl)cc2)n1	none
CCCc1cc(=O)oc2c(CN3CCCC3)c(O)c(Cl)cc12	KLK7 zymogen act 70 | KLK7 act conf 64 | EDANS interfere 77
CCOC(=O)CC(=O)CSc1nc(-c2cccnc2)cc(C)c1C#N	KLK7 zymogen act 34 | KLK7 act conf 116 | EDANS interfere 123
CN1CCCC1CCNc1ccc2c(=O)c3ccccc3oc2c1 (stereo not given)	KLK7 zymogen act 76 | KLK7 act conf 72 | EDANS interfere 80
S=C(NCCN1CCOCC1)Nc1ccc(Cl)cc1	none
CCCCCCCCN1C(=O)N2Cc3cc(OC)ccc3C2CS1(=O)=O (stereo not given)	none
CC[C@]12c3[nH]c4ccccc4c3CCN1C(=O)C(CC(=O)NCCCOC)C[C@@H]2C(=O)N1CCN(C(=O)C2CC2)CC1 (stereo not given in full)	none
COC(=O)[C@]12C[C@H](CC(=O)N3CCN(C(=O)C4CC4)CC3)C(=O)N(Cc3ccco3)C1=C[C@H](COCc1ccccc1)O[C@@H]2C	none
Cc1ccc2cc3cc(C(=O)NCCCN4CCCC4=O)oc3nc2c1	KLK7 zymogen act 17 | KLK7 act conf inactive | EDANS interfere 7.5
COC(=O)C1=CN(CC2CCCO2)C=C(C(=O)OC)C1c1ccsc1 (stereo not given)	KLK7 zymogen act 27 | KLK7 act conf 34 | EDANS interfere 18 | K7 EDANS ctr inactive
CC(=O)Nc1ccc(NC(=O)c2cc([N+](=O)[O-])cc([N+](=O)[O-])c2)cc1	none
COC(=O)Cc1c(C)c2cc(Cl)c(OC(=O)c3ccco3)cc2oc1=O	KLK7 zymogen act 88 | KLK7 act conf 397 | EDANS interfere 432
FC(F)(F)c1ccc2c(c1)NCC1CCCN21 (stereo not given)	KLK7 zymogen act 68 | KLK7 act conf 46 | EDANS interfere 47

Screening data (PubChem BioAssay)
